Compounds without any hit were thinned out: in the full panel of roughly 83,000, 20% have a hit.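 Plates (96-well) were seeded with cells, treated with compound at one concentration, and incubated for 48 hours before percent growth was determined.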 Values without a mark were called inactive. Active and inactive are the calls of the source. The calls were made as follows: active = growth percent below 10; inactive = the rest.

Among the test systems are SR leukemia; RPMI-8226 leukemia; OVCAR-8 ovarian; OVCAR-5 ovarian; OVCAR-4 ovarian; SK-OV-3 ovarian; IGROV1 ovarian; OVCAR-3 ovarian; HS 578T breast; NCI/ADR-RES ovarian; T-47D breast; BT-549 breast; MDA-MB-435 melanoma; SW-620 colon; MCF7 breast; HCT-116 colon; HCC-2998 colon; KM12 colon.
What all share (assay): NCI-60 one-dose screen, 48 h (100 = growth as untreated, 0 = no growth, -100 = all killed)
Holding throughout (conditions): 10 µM unless noted

As for `N#Cc1c(-c2ccc(C(F)(F)F)cc2)cc(N2CC(O)C2)n2c1nc1ccccc12`, the growth in the assay with SR leukemia was 73.5%; in the assay with RPMI-8226 leukemia, 78.8%; in the assay with OVCAR-8 ovarian it was 19.4%; in the assay on OVCAR-5 ovarian, 77.5%; in the assay on OVCAR-4 ovarian, -29.8% (active); in the assay with SK-OV-3 ovarian it was 18.8%. Moreover, the growth in the assay on IGROV1 ovarian was 60.9%; in the assay with OVCAR-3 ovarian it was 48.4%; in the assay with HS 578T breast it was 17.8%; with NCI/ADR-RES ovarian, 38.3%; with T-47D breast, 36.1%; in the assay with BT-549 breast, 37.9%. Besides, the growth was 83.7% in the assay with MDA-MB-435 melanoma; 82.8% in the assay with SW-620 colon; 81.6% in the assay on MCF7 breast; 55.4% with HCT-116 colon; 95.6% in the assay with HCC-2998 colon; 74.2% in the assay on KM12 colon.
Regarding `O=c1ccn(C2OC(F)(CO)C(O)C2F)c(=O)[nH]1` (stereo not given), the growth in the assay with SR leukemia was 101%; with RPMI-8226 leukemia, 106%; with OVCAR-8 ovarian, 98.3%; with OVCAR-5 ovarian it was 103%; with OVCAR-4 ovarian it was 105%; in the assay on SK-OV-3 ovarian, 93.4%. Further, the growth with IGROV1 ovarian was 112%; in the assay with OVCAR-3 ovarian it was 107%; with HS 578T breast, 94.1%; in the assay on NCI/ADR-RES ovarian, 101%; in the assay with T-47D breast, 81.2%; in the assay with BT-549 breast, 101%. The growth is 103% in the assay with MDA-MB-435 melanoma; 104% in the assay on SW-620 colon; 91.6% with MCF7 breast; 104% with HCT-116 colon; 99.1% with HCC-2998 colon; 104% in the assay with KM12 colon.
On to `CC1(C)N=C(N)N=C(N)N1c1cccc(CN)c1`, for which the growth with SR leukemia is 105%; in the assay on RPMI-8226 leukemia, 99.9%; in the assay on OVCAR-8 ovarian it was 93.3%; in the assay on OVCAR-5 ovarian, 89.2%; in the assay with OVCAR-4 ovarian, 93.8%; with SK-OV-3 ovarian, 101%. Besides, the growth is 88.8% with IGROV1 ovarian; 94.9% in the assay with OVCAR-3 ovarian; 95.6% with HS 578T breast; 96.4% in the assay on NCI/ADR-RES ovarian; 102% in the assay on T-47D breast; 94.6% in the assay on BT-549 breast. The growth is 104% with MDA-MB-435 melanoma; 98.4% in the assay on SW-620 colon; 95.9% in the assay on MCF7 breast; 91.3% with HCT-116 colon; 100% in the assay with HCC-2998 colon.
Consider `CCNCCNc1cc(-c2ccc(F)cc2)c(C#N)c2nc3ccccc3n12`, for which the growth is -23% (active) in the assay on SR leukemia; 36.4% with RPMI-8226 leukemia; 42.2% in the assay with OVCAR-8 ovarian; 89.9% in the assay on OVCAR-5 ovarian; 31% in the assay on OVCAR-4 ovarian; 94.5% in the assay with SK-OV-3 ovarian. Further, the growth in the assay with IGROV1 ovarian was 60.4%; in the assay on OVCAR-3 ovarian it was 0.676% (active); in the assay with HS 578T breast, 64.2%; with NCI/ADR-RES ovarian, 55.4%; in the assay on T-47D breast, 21.3%; with BT-549 breast, 70.9%. The growth with MDA-MB-435 melanoma was -62.7% (active); with SW-620 colon it was 10.8%; with MCF7 breast it was 35.4%; with HCT-116 colon, 24.5%; in the assay on HCC-2998 colon, 53.5%; with KM12 colon, 66.4%.
In the case of `CN1C[C@@H](c2ccc(Cl)cc2)[C@]2(NC(=S)N(c3ccccc3)C2=O)[C@@]12C(=O)NC1C=CC(Br)=C[C@H]12` (stereo not given in full), the growth in the assay with SR leukemia was 48.2%; in the assay on RPMI-8226 leukemia it was 29.3%; in the assay on OVCAR-8 ovarian it was 70.1%; in the assay on OVCAR-5 ovarian, 101%; in the assay on OVCAR-4 ovarian, 71.6%; in the assay with SK-OV-3 ovarian it was 77.2%. Further, the growth with IGROV1 ovarian is 56%; with OVCAR-3 ovarian, 77.2%; in the assay with HS 578T breast, 68.4%; with NCI/ADR-RES ovarian it was 64.3%; with T-47D breast, 49.5%; with BT-549 breast, 56%. Moreover, the growth in the assay on MDA-MB-435 melanoma was 77.4%; in the assay with SW-620 colon it was 85.2%; with MCF7 breast, 51.3%; in the assay on HCT-116 colon, 27.5%; in the assay with HCC-2998 colon, 94.9%.
Consider `COc1cccc(CCC2CCCN(c3cc(C)nc(N)n3)C2)c1` (stereo not given), for which the growth was 26.7% in the assay with SR leukemia; 18.4% in the assay with RPMI-8226 leukemia; 24.4% in the assay on OVCAR-8 ovarian; 33.9% in the assay on OVCAR-5 ovarian; 52.2% in the assay on OVCAR-4 ovarian; 40.5% in the assay with SK-OV-3 ovarian. The growth was 31.3% with IGROV1 ovarian; 11.4% with OVCAR-3 ovarian; 56.8% in the assay with HS 578T breast; 6.21% (active) in the assay on NCI/ADR-RES ovarian; 45.9% in the assay with T-47D breast; 39.1% in the assay with BT-549 breast. Also, the growth in the assay with MDA-MB-435 melanoma is 0.575% (active); in the assay on SW-620 colon, 30.4%; in the assay with MCF7 breast it was 17.8%; in the assay on HCT-116 colon, 7.36% (active); in the assay with HCC-2998 colon, 39.4%; with KM12 colon, 20.5%.
For the molecule `Cc1c(C(N)=O)sc2nc(C)n(/N=c3\scc(-c4ccccc4)n3Cc3ccccc3)c(=O)c12`, the growth in the assay on SR leukemia was 12.8%; in the assay with RPMI-8226 leukemia it was -10.3% (active); in the assay on OVCAR-8 ovarian, 14.7%; in the assay on OVCAR-5 ovarian it was 47.9%; in the assay with OVCAR-4 ovarian it was 33.5%; in the assay with SK-OV-3 ovarian, 58.6%. The growth is 10.9% in the assay on IGROV1 ovarian; 4.32% (active) with OVCAR-3 ovarian; -14.6% (active) in the assay with HS 578T breast; 18.9% in the assay on NCI/ADR-RES ovarian; 34.7% in the assay on T-47D breast; -6.7% (active) in the assay with BT-549 breast. The growth is 12.2% in the assay on MDA-MB-435 melanoma; 12.5% with SW-620 colon; 17.3% in the assay with MCF7 breast; 29.1% in the assay on HCT-116 colon; 57.1% with HCC-2998 colon; 13.6% in the assay with KM12 colon.
As for `CCOC(=O)C1C(=O)C=C(c2cnccn2)CC1c1ccc(OC)c(OC)c1` (stereo not given), the growth in the assay with SR leukemia was 89.6%; in the assay with RPMI-8226 leukemia it was 90%; in the assay on OVCAR-8 ovarian, 92.3%; in the assay on OVCAR-5 ovarian it was 103%; with OVCAR-4 ovarian, 109%; in the assay on SK-OV-3 ovarian it was 82.2%. Besides, the growth with IGROV1 ovarian is 105%; in the assay with OVCAR-3 ovarian, 106%; in the assay with HS 578T breast it was 99.8%; with NCI/ADR-RES ovarian it was 98.2%; in the assay on T-47D breast, 83.5%; in the assay on BT-549 breast it was 71.5%. Moreover, the growth in the assay with MDA-MB-435 melanoma was 106%; in the assay with SW-620 colon it was 106%; in the assay on MCF7 breast it was 93.1%; in the assay on HCT-116 colon, 79.7%; with HCC-2998 colon it was 99%; in the assay on KM12 colon, 102%.
In the case of `C[C@@H]1C(=O)N(C[C@H](Cc2ccccc2)N(Cc2ccccc2)Cc2ccccc2)[C@]1(Cc1ccccc1)C(=O)OC(C)(C)C`, the growth was 56.2% in the assay on SR leukemia; 36.8% in the assay on RPMI-8226 leukemia; 66.7% in the assay with OVCAR-8 ovarian; 109% in the assay with OVCAR-5 ovarian; 28.8% in the assay with OVCAR-4 ovarian; 73.1% in the assay with SK-OV-3 ovarian. The growth in the assay with IGROV1 ovarian is 77.5%; in the assay on OVCAR-3 ovarian, 54.5%; in the assay with HS 578T breast it was 73%; in the assay with NCI/ADR-RES ovarian it was 69%; in the assay with T-47D breast, 47.4%; in the assay on BT-549 breast, 85.7%. Further, the growth is 76.5% in the assay with MDA-MB-435 melanoma; 63.7% in the assay with SW-620 colon; 50.6% in the assay with MCF7 breast; 40.6% in the assay on HCT-116 colon; 84.5% with HCC-2998 colon; 62.4% in the assay on KM12 colon.

The record behind these values is PubChem BioAssay (NCI).
